# For some of these results: Entries with a potency or affinity are not part of this list.
# What was measured:
# Set-up in all cases: scale not given: direction of the effect not stated beside the values
# [1] = biological target: Protein translocase subunit SecA (Escherichia coli (strain K12)) (UniProt P10408); assay: Assay to Identify E. coli SecA ATPase Inhibitors; type: functional; settings: 30 µM
# [2] = biological target: T1, Ubiquitin-activating enzyme e1, putative (Leishmania donovani (strain BPK282A1)) (UniProt E9BSI1); assay: Leishmania donovani Ubiquitin Activating Enzyme (LdE1); type: functional; settings: 30 µM
# T1 sequence (whole entry): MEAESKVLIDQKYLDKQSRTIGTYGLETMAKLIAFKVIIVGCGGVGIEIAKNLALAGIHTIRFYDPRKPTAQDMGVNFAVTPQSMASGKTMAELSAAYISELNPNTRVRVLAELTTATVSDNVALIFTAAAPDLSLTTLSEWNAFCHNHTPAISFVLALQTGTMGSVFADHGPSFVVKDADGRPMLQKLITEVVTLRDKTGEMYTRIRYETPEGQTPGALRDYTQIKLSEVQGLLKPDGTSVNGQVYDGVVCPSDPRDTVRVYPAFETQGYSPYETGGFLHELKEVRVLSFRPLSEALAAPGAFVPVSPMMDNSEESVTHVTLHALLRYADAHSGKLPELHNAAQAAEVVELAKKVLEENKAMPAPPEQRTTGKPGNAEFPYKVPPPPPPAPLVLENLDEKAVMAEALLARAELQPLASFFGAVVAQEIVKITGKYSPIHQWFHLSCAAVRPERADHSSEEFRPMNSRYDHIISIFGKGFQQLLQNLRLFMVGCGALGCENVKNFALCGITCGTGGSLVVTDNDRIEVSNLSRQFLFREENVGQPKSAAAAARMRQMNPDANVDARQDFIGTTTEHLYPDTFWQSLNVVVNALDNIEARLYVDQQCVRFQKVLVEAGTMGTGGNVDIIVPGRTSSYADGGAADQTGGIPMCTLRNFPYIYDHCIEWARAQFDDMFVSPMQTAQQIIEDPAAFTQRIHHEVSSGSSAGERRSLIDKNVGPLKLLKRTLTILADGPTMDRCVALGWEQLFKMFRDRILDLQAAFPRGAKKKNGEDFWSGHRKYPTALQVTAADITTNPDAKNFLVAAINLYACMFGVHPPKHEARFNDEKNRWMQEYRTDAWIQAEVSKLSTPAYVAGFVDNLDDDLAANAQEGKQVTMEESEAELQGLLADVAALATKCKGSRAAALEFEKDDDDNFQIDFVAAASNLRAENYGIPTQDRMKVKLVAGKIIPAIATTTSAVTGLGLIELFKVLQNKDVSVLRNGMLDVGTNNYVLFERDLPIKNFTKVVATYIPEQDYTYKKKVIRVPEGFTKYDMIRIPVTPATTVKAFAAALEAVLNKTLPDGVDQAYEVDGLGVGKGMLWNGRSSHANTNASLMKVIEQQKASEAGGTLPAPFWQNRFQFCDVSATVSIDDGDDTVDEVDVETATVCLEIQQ
# [3] = biological target: AMP-activated protein kinase, AMPK (Homo sapiens) (UniProt P54646+O43741+P54619+Q9UGJ0+Q9Y478+Q13131+Q9UGI9); assay: AMP-dependent Kinase enzyme assay. An in vitro enzyme assay that detects ADP turnover that is directly proportional to AMPK activity. This uses naive AMPK that is activated during the assay with MK-8722; type: functional; settings: 30 µM
# [4] = biological target: Sialic acid-binding Ig-like lectin 9 (Homo sapiens) (UniProt Q9Y336); assay: Hs-Siglec9 ALPHAscreen SOP 20170721; settings: 10 µM
# Trypanosoma cruzi = assay: Trypanosoma cruzi phosphomannomutase and mannose-1-phosphate guanylyltransferase assay; type: functional; settings: 10 µM
# [5] = biological target: T2, Arginase-2, mitochondrial (Homo sapiens) (UniProt P78540); assay: in vitro enzyme assay to detect the production of urea directly proportional to the activity of Arginase II; type: functional; settings: 33.3 µM; also: in the data most compounds retested in dose-response had high values
# T2 sequence (whole entry): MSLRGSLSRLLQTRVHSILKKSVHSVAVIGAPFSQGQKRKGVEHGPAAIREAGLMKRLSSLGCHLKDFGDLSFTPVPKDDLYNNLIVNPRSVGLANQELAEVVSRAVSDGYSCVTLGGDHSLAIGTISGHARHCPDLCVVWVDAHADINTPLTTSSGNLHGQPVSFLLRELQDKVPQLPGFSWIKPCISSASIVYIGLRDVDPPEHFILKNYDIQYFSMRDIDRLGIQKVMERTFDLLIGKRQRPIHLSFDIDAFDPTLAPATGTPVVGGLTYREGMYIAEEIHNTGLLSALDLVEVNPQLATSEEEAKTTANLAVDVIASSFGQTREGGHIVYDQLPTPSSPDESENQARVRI
# [6] = biological target: T3, Proteasome subunit beta (Trypanosoma cruzi) (UniProt O96673); assay: Trypanosoma cruzi proteasome chymotrypsin-like activity (TcProtChymo) assay.; also: in the data most compounds retested in dose-response had high values; type: functional; settings: 9.37 µM
# T3 sequence (whole entry): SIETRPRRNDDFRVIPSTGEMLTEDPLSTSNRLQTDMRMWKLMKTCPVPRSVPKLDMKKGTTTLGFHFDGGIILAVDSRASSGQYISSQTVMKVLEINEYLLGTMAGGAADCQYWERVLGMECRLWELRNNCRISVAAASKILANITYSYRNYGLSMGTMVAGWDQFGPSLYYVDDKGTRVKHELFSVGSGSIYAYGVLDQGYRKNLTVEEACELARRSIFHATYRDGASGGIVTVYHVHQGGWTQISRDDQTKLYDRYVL
# Homo sapiens = species on record: Homo sapiens; assay: To identify inhibition of the IFN signalling (Jak-Stat) pathway via expression of an eGFP reporter gene under the control of an IFN-stimulated response element (ISRE) containing MxA promoter.; type: functional; settings: 30 µM
# [7] = biological target: T4, Tyrosyl-tRNA synthetase, putative (Trypanosoma cruzi (strain CL Brener)) (UniProt Q4DSP6); assay: Trypanosoma cruzi tyrosyl tRNA synthetase (TcYRS) _High Tyrosine SOP; type: functional; settings: 30 µM; also: in the data most compounds retested in dose-response had high values
# T4 sequence (whole entry): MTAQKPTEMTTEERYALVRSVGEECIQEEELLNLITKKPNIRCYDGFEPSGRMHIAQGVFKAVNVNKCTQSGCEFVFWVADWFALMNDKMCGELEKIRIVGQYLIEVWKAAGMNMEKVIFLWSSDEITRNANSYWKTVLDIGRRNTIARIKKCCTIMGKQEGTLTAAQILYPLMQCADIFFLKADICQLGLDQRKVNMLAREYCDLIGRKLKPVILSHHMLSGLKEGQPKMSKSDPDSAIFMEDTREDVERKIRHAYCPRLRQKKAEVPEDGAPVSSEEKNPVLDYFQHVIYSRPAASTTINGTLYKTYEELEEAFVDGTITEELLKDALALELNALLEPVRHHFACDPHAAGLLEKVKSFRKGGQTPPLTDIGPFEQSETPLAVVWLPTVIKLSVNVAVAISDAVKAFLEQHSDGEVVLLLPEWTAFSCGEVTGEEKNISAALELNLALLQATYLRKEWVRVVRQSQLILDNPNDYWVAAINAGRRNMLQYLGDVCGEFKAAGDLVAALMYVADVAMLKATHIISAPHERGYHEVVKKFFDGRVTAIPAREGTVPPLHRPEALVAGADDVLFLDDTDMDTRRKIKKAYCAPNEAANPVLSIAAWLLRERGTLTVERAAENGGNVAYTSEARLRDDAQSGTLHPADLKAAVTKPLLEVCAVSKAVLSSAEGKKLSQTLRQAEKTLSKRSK
# [8] = biological target: T4, Tyrosyl-tRNA synthetase, putative (Trypanosoma cruzi (strain CL Brener)); assay: Trypanosoma cruzi tyrosyl tRNA synthetase (TcYRS) SOP; type: functional; settings: 30 µM
# [9] = biological target: Chromo domain-containing protein 1 (Saccharomyces cerevisiae (strain ATCC 204508 / S288c) (Baker's yeast)) (UniProt P32657); assay: ScCHD-1 Enzyme Inhibition Assay; type: functional; settings: 30 µM; also: in the data most compounds retested in dose-response had high values
# Sequence of Chromo domain-containing protein 1 (Saccharomyces cerevisiae (strain ATCC 204508 / S288c) (Baker's yeast)) (P32657 whole entry, the tested form may be a part): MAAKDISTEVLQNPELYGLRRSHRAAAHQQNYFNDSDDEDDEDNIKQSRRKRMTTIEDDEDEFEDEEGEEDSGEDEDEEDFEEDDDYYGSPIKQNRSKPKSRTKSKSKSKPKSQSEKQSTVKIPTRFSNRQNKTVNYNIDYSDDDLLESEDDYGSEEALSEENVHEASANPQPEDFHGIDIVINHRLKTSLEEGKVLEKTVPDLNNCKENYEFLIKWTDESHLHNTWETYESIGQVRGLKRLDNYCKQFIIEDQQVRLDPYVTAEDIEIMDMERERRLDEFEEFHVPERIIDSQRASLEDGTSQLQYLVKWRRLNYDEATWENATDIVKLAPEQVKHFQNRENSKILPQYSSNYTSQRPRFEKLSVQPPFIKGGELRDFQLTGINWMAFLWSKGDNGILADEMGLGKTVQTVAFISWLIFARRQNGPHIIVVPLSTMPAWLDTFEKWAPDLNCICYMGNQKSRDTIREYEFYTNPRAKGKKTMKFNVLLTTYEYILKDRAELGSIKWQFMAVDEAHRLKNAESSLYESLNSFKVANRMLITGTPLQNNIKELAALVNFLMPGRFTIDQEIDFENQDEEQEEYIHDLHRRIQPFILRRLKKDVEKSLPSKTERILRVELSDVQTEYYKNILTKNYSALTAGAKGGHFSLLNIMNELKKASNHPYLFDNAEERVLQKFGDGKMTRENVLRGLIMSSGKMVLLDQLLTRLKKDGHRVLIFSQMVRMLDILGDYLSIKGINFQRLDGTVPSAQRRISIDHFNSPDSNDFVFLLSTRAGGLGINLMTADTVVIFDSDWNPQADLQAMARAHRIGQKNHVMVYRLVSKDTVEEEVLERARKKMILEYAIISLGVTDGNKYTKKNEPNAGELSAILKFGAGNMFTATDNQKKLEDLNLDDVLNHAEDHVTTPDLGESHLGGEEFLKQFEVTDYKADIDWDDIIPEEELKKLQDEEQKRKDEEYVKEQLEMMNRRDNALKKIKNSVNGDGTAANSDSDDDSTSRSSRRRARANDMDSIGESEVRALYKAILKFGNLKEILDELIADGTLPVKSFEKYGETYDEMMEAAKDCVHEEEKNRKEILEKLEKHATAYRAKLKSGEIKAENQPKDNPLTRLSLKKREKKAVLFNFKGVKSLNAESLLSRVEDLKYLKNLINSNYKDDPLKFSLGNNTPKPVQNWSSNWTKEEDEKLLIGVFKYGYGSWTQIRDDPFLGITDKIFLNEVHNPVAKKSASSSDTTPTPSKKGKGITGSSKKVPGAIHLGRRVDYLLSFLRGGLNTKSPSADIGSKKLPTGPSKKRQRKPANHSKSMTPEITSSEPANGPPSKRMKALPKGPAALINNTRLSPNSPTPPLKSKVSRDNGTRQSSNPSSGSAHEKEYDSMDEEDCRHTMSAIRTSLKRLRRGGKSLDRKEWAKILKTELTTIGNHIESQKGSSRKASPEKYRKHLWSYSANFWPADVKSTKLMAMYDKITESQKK
# Sequence of Protein translocase subunit SecA (Escherichia coli (strain K12)) (P10408 whole entry): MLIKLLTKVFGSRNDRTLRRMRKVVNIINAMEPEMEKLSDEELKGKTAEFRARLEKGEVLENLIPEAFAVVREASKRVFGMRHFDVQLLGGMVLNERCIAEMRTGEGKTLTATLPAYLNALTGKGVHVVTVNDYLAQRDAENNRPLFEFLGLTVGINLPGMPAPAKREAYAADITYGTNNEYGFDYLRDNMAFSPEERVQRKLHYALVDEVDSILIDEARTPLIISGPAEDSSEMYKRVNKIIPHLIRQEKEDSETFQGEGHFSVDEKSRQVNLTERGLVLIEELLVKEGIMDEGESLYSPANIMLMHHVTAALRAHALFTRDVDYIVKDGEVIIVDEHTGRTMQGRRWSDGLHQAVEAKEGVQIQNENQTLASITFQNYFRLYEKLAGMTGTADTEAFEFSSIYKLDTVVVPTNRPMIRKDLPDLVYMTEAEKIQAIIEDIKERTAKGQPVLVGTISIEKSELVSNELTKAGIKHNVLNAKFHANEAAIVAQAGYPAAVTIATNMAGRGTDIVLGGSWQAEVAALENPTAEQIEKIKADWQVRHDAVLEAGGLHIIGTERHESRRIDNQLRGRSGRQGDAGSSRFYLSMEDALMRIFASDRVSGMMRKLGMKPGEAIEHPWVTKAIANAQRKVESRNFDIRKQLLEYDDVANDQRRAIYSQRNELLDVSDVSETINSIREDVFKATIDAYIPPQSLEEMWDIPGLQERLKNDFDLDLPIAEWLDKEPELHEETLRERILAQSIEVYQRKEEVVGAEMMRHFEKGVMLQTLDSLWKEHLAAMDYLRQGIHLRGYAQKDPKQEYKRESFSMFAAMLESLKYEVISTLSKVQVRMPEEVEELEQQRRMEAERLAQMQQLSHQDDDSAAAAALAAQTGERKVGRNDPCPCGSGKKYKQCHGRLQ
# Sequence of Sialic acid-binding Ig-like lectin 9 (Homo sapiens) (Q9Y336 whole entry): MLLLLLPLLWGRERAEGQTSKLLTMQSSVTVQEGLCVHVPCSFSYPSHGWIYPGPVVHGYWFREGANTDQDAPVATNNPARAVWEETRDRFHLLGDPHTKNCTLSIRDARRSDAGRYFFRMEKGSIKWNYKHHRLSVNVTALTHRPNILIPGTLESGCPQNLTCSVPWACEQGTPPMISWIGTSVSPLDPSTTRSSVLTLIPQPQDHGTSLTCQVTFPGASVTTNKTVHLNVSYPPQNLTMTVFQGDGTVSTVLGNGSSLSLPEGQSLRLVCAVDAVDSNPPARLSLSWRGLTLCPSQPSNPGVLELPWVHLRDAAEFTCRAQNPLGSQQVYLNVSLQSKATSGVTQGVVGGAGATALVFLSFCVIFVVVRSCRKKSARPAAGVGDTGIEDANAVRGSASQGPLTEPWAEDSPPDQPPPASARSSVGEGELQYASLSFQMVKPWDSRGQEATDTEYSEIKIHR
Compound,Percent Effect [1],Percent Effect [2],Percent Effect [3],Percent Effect [4],Percent Effect (Trypanosoma cruzi),Percent Effect [5],Percent Effect [6],Percent Effect (Homo sapiens),Percent Effect [7],Percent Effect [8],Percent Effect [9]
O=C(COCC1CC1)N1CCCC(n2ccnc2)C1 (stereo not given),-2.64%,11.4%,1.59%,-0.338%,-1.33%,2.37%,9.26%,5.7%,1.04%,5.06%,-21.1%
COc1nccc(N2CCN(Cc3ccc(C)cc3)C(=O)C2)c1C#N,-1.96%,15.6%,-4.99%,5.78%,8.16%,-33.1%,13.3%,-2.81%,8.6%,21%,9%
COc1cc(C)nc(N2CCN(C(=O)CCc3cscn3)CC2)n1,1.16%,2.7%,-1.3%,0.273%,-6.95%,1.91%,11.4%,0.884%,5.82%,9.76%,-3.75%
N#Cc1cccnc1N1CCC2(CCCN(C3CCOCC3)C2=O)C1 (stereo not given),-3.31%,5.48%,0.329%,1.41%,2.58%,-3.99%,8.82%,7.98%,1.04%,1.24%,-4.64%
CCS(=O)(=O)N1CCC(c2nnc(Cn3cccn3)n2C2CC2)CC1,-4.32%,1.39%,-35.4%,-1%,2.23%,3.97%,2.1%,-11.4%,2.1%,7.69%,-2.3%
